Records with an inconclusive call do not appear. A call without a number means that no potency is given here. The source made the active and inactive calls. Calls follow the shape of the dose curve; as a rule, active = well fitted curve in the direction sought with a large enough effect; inconclusive = small, poorly fitted or top-dose-only effect, or another doubt; inactive = no such curve, though single readings can be large; an effect the other way counts as inactive or inconclusive.

Chain of Muscarinic acetylcholine receptor M1 (Rattus norvegicus) (P08482 whole entry, looked up): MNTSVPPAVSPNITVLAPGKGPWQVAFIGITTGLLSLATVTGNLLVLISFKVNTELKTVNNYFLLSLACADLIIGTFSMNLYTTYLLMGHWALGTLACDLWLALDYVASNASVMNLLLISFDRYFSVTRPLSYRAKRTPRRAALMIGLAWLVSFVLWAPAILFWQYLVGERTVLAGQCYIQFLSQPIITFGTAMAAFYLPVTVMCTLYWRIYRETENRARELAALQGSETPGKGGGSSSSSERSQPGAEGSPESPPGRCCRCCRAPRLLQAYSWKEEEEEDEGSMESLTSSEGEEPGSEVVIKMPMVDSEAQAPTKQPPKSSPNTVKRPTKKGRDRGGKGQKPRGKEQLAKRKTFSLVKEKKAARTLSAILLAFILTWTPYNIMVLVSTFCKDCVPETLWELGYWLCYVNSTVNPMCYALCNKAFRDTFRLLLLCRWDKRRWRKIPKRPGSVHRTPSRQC

Tested on in one test: not listed separately
As to the kind of experiment: qHTS Assay for Identification of Small Molecule Agonists for Thrombopoietin (TPO) Signaling Pathway (AID 917). Conditions: TPO signaling pathway reporter cells, agonist qHTS; series mostly up to 38.5 µM. In short, it runs like this:
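Activators of TPO signaling were sought in murine Ba/F3 cells transfected with the human receptor, using a luciferase gene driven by the Glycoprotein IIb promoter; 24-hr compound exposure at 37 C alongside 26 pM TPO, in IL-3-free medium.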
`C[C@@]12CC[C@H]3[C@@H](CC=C4C[C@H](OS(=O)(=O)O)CC[C@]43C)[C@H]1CCC2=O`: the outcome was inactive.
The same measure, in the same setting: the same measure for `COc1ccc2c(c1O)-c1cccc3c1[C@H](C2)N(C)CC3`: “inactive”.
In the case of `COc1cc([C@@H](O)CN)ccc1O`, the result was inactive.
In the case of `COc1ccc2c(c1)[C@]13CCCC[C@@H]1[C@H](C2)NCC3`, the call was inactive.
Take `CO[C@@H]1CC=C2CCN3CCC4=C(CC(=O)OC4)[C@]23C1`: the molecule was classed as inactive.
As for `CCNC(=O)[C@@H]1O[C@@H](n2cnc3c(N)ncnc32)[C@@H](O)[C@H]1O`, the call was inactive.
Turning to `CC(C)N[C@@H](C)Cc1ccc(I)cc1`, the call was inactive.
Still for that read-out and setting: the same measure for `NC(=O)CN1C[C@@H](O)CC1=O`: “inactive”; for `C[Se]C[C@@H](N)C(=O)O`: “inactive”.

Another test concerns the target Muscarinic acetylcholine receptor M1 (Rattus norvegicus) (UniProt P08482). As to the kind of experiment: qHTS Assay for Antagonists of Acetylcholine Muscarinic M1 Receptor: Kinetic Measurement of Intracellular Calcium Response (AID 943). Also: nearly all actives have a fitted effect of over 75% in size. Also: potency is read from the fitted curve at half-maximal effect. Conditions: M1-expressing cells, kinetic intracellular calcium fluorescence; series mostly up to 35.3 µM. In short, it runs like this:
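Rat M1-CHO cells, 2000/well, overnight → Fluo-4 no-wash dye with probenecid, 1 h 37C → compound 10 min, room temp → basal read 6 s → carbachol EC80 (100 nM) → 4 min kinetic read; peak/basal.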
(qHTS replaces the single test concentration by a dilution series.)
With `C[C@@]12CC[C@H]3[C@@H](CC=C4C[C@H](OS(=O)(=O)O)CC[C@]43C)[C@H]1CCC2=O`, the Potency entry was “inactive”.
On the same count and under the same terms, the same measure for `CC(=O)c1c(O)c(C)c(O)c(Cc2c(O)c3c(c(C(=O)/C=C\c4ccccc4)c2O)OC(C)(C)C=C3)c1O`: “inactive”.
Same read-out and setting: the same measure for `O=C(O)[C@H]1[C@H](C(=O)O)[C@H]2CC[C@@H]1O2`: “inactive”.
On the same count and under the same terms, the same measure for `CCNC(=O)[C@@H]1O[C@@H](n2cnc3c(N)ncnc32)[C@@H](O)[C@H]1O`: “inactive”; for `CC(C)N[C@@H](C)Cc1ccc(I)cc1`: 8.91 µM (active); for `C[Se]C[C@@H](N)C(=O)O`: “inactive”.

The target is the same in a further test. As to the kind of experiment: qHTS Assay for Antagonists of Acetylcholine Muscarinic M1 Receptor: Measurement of IP-One Response (AID 944). Also: nearly all actives have a fitted effect of over 75% in size. Also: potency is read from the fitted curve at half-maximal effect. Conditions: CHO-M1 cells, IP-One HTRF, antagonist mode; series mostly up to 46.1 µM. In outline:
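M1-CHO (rat), 2000 cells/well, overnight recovery; cpd 10 min; carbachol EC80 (200 nM), 30 min, HEPES buffer + 50 mM LiCl pH 7.4; IP-One HTRF, Ex 337, Em 620/665 nm.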
With `C[C@@]12CC[C@H]3[C@@H](CC=C4C[C@H](OS(=O)(=O)O)CC[C@]43C)[C@H]1CCC2=O`, the Potency result was “inactive”.
The same measure, in the same setting: with `COc1ccc2c(c1O)-c1cccc3c1[C@H](C2)N(C)CC3` the entry was “inactive”; with `COc1cc([C@@H](O)CN)ccc1O`, “inactive”; with `CC(=O)c1c(O)c(C)c(O)c(Cc2c(O)c3c(c(C(=O)/C=C\c4ccccc4)c2O)OC(C)(C)C=C3)c1O`, “inactive”.
Still for that read-out and setting: the same measure for `O=C(O)[C@H]1[C@H](C(=O)O)[C@H]2CC[C@@H]1O2`: “inactive”; for `COc1ccc2c(c1)[C@]13CCCC[C@@H]1[C@H](C2)NCC3`: “inactive”.
The same measure, in the same setting: the same measure for `CO[C@@H]1CC=C2CCN3CCC4=C(CC(=O)OC4)[C@]23C1`: “inactive”.
Take `CCNC(=O)[C@@H]1O[C@@H](n2cnc3c(N)ncnc32)[C@@H](O)[C@H]1O`: the Potency result was “inactive”.
On to `CC(C)N[C@@H](C)Cc1ccc(I)cc1`, for which the Potency was 14.1 µM (active).
Still for that read-out and setting: the same measure for `NC(=O)CN1C[C@@H](O)CC1=O`: “inactive”.
Still for that read-out and setting: the same measure for `C[Se]C[C@@H](N)C(=O)O`: “inactive”.

For the origin of these results see PubChem BioAssay (NCATS).
